Results as given in the OligoGym collection.

Each sequence was assayed against C1QTNF1 (assay: pooled miR-30 sensor sort-seq; sequence = guide strand). Conditions: shRNA.
Note: reference of the scale not given here.

Sequence | sensor-assay potency score (higher = more potent)
TAGAACTTGCCGGTGAACATGT | 0.14
TAGCAGTAGAACTTGCCGGTGA | 0.148
TAGGTGTCCAGCTCCTCGCTGA | -0.37
TTGGAGGCCTCGATCTCCGCGG | -1.29
TAGGTCTCCTTCTGGTTCCAGG | -0.883
TCACAGCAGCGCAAGCACCGGG | -0.832
AAGATAGTGATGTTGATCTGGG | -0.107
TCGATCTCCGCGGTCACCCTTC | -1.09
TGTATTTTTCATGTTGTTCTTC | 0.442
TTGTTCTTCAGCCCTCTCGGCA | -1.05
TAGAGGTTCACGAACTCCGTGT | 0.258
TTCATGTTGTTCTTCAGCCCTC | -0.239

What follows are sequences tested against C1orf101 in the same assay as above. Conditions: shRNA.

Sequence | sensor-assay potency score (higher = more potent)
TTGAATATTCACTAGGTCGAAA | -0.467
TTGACTTCCATGTCTGTGCTTC | 0.808
TAAAAACACAGCAATCTCCAGA | -0.0485
TAAACAACCACTCTGTGCCATA | -0.921
TTGGTTTCCTCTAATCTCCTTT | 0.267
TCTAACTTAATAGTACTTCTGG | 0.677
TAACTCTATAGTACCACAGAAA | -1.26
TAACTTAATAGTACTTCTGGTA | -0.353
TTGTATTGTGCCATCATCCAAA | -0.463
TTCATGTAAACAACCACTCTGT | 0.256
TTGATAGATTTCCATGTCCTGC | -1.09
TAGTGCATCATCTTTTGTCATT | -1.07
